# Where “and” joins values, the source holds several entries; their conditions need not be identical. Equal entries are not always repeated. This is part of a sample that, as a whole, favours compounds with a hit. Of some 83,000 tested, about 20% had one in any assay.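 Each cell line was grown in a 96-well plate and treated with one concentration of compound for 48 hours. Values below 10 were considered active.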 Calls of active or inactive are those of the source.
# Assays:
# Assay in all cases: NCI-60 one-dose screen, 48 h (100 = growth as untreated, 0 = no growth, -100 = all killed)
# UACC-62 melanoma = details: 10 µM unless noted
# TK-10 renal = details: 10 µM unless noted
# MCF7 breast = details: 10 µM unless noted
# HL-60(TB) leukemia = details: 10 µM unless noted
# A549/ATCC NSCLC = details: 10 µM unless noted
# 786-0 renal = details: 10 µM unless noted
# DU-145 prostate = details: 10 µM unless noted
# SF-268 CNS = details: 10 µM unless noted
# SF-539 CNS = details: 10 µM unless noted
# UACC-257 melanoma = details: 10 µM unless noted
# M14 melanoma = details: 10 µM unless noted
# HT29 colon = details: 10 µM unless noted
# PC-3 prostate = details: 10 µM unless noted
# SK-MEL-28 melanoma = details: 10 µM unless noted
# OVCAR-8 ovarian = details: 10 µM unless noted
# OVCAR-5 ovarian = details: 10 µM unless noted
# OVCAR-3 ovarian = details: 10 µM unless noted
# NCI/ADR-RES ovarian = details: 10 µM unless noted
# BT-549 breast = details: 10 µM
# HCT-15 colon = details: 10 µM
compound,measurement,setting,value
O=C(O)CCC1N=C(c2cccc(O)c2)c2ccccc2NC1=O (stereo unspecified),growth,UACC-62 melanoma,88.5% [30 µM] (inactive)
same,growth,TK-10 renal,96.4% [30 µM] (inactive)
same,growth,MCF7 breast,83.2% [30 µM] (inactive)
O=C1C(Cc2ccccc2)N=C(c2cccc(O)c2)c2ccc(Cl)cc2N1CC1CC1 (stereo unspecified),growth,UACC-62 melanoma,94.1% [30 µM] (inactive)
same,growth,TK-10 renal,105% [30 µM] (inactive)
same,growth,MCF7 breast,76.3% [30 µM] (inactive)
N#CCN1C(=O)C(CCC(N)=O)N=C(c2ccc(O)cc2)c2cc(Cl)ccc21 (stereo unspecified),growth,UACC-62 melanoma,91.5% [30 µM] (inactive)
same,growth,TK-10 renal,98.2% [30 µM] (inactive)
same,growth,MCF7 breast,93.4% [30 µM] (inactive)
CCOC(=O)C1OC1(c1ccccc1)c1ccccc1 (stereo unspecified),growth,HL-60(TB) leukemia,89.4% (inactive)
CNC(=O)O/N=C(/C)c1ccc(Cl)cc1,growth,A549/ATCC NSCLC,99.3% (inactive)
same,growth,786-0 renal,90.7% (inactive)
same,growth,DU-145 prostate,114% (inactive)
same,growth,SF-268 CNS,110% (inactive)
same,growth,SF-539 CNS,125% (inactive)
same,growth,UACC-257 melanoma,104% (inactive)
same,growth,M14 melanoma,98.7% (inactive)
same,growth,HT29 colon,99.1% (inactive)
same,growth,PC-3 prostate,91.8% (inactive)
same,growth,UACC-62 melanoma,114% (inactive)
same,growth,SK-MEL-28 melanoma,105% (inactive)
same,growth,TK-10 renal,91.6% (inactive)
same,growth,HL-60(TB) leukemia,92.1% (inactive)
same,growth,OVCAR-8 ovarian,102% (inactive)
same,growth,OVCAR-5 ovarian,111% (inactive)
same,growth,OVCAR-3 ovarian,114% (inactive)
same,growth,NCI/ADR-RES ovarian,109% (inactive)
same,growth,BT-549 breast,91.1% (inactive)
same,growth,MCF7 breast,96.6% (inactive)
O=C(O)CN1C(=O)C(Cc2ccccc2)N=C(c2cccc(O)c2)c2ccccc21 (stereo unspecified),growth,UACC-62 melanoma,90.1% [30 µM] (inactive)
same,growth,TK-10 renal,96% [30 µM] (inactive)
same,growth,MCF7 breast,79% [30 µM] (inactive)
C=CCN1C(=O)/C(=C\c2ccc3c(c2)CCC3)SC1=S,growth,HL-60(TB) leukemia,79% (inactive)
Nc1cccc(-c2ccc(COc3ccc(CC4SC(=O)NC4=O)cc3)cc2)c1 (stereo unspecified),growth,HL-60(TB) leukemia,43.4% (inactive)
C/C(=N/OC(=O)N(C)C)c1cc(Cl)ccc1Cl,growth,A549/ATCC NSCLC,101% (inactive)
same,growth,786-0 renal,97.8% (inactive)
same,growth,DU-145 prostate,105% (inactive)
same,growth,SF-268 CNS,99.4% (inactive)
same,growth,SF-539 CNS,103% (inactive)
same,growth,UACC-257 melanoma,103% (inactive)
same,growth,M14 melanoma,109% (inactive)
same,growth,HCT-15 colon,100% (inactive)
same,growth,HT29 colon,100% (inactive)
same,growth,PC-3 prostate,106% (inactive)
same,growth,UACC-62 melanoma,108% (inactive)
same,growth,SK-MEL-28 melanoma,113% (inactive)
same,growth,TK-10 renal,97.7% (inactive)
same,growth,HL-60(TB) leukemia,95.1% (inactive)
same,growth,OVCAR-8 ovarian,103% (inactive)
same,growth,OVCAR-5 ovarian,104% (inactive)
same,growth,OVCAR-3 ovarian,105% (inactive)
same,growth,NCI/ADR-RES ovarian,99.4% (inactive)
same,growth,BT-549 breast,98.5% (inactive)
same,growth,MCF7 breast,97.8% (inactive)
C/C(=N/OC(=O)N(C)C)c1ccc(Cl)cc1Cl,growth,A549/ATCC NSCLC,97.3% (inactive)
same,growth,786-0 renal,100% (inactive)
same,growth,DU-145 prostate,109% (inactive)
same,growth,SF-268 CNS,103% (inactive)
same,growth,SF-539 CNS,95.9% (inactive)
same,growth,UACC-257 melanoma,101% (inactive)
same,growth,M14 melanoma,106% (inactive)
same,growth,HCT-15 colon,105% (inactive)
same,growth,HT29 colon,105% (inactive)
same,growth,PC-3 prostate,118% (inactive)
same,growth,UACC-62 melanoma,98.7% (inactive)
same,growth,SK-MEL-28 melanoma,110% (inactive)
same,growth,TK-10 renal,88.5% (inactive)
same,growth,HL-60(TB) leukemia,93.7% (inactive)
same,growth,OVCAR-8 ovarian,106% (inactive)
same,growth,OVCAR-5 ovarian,106% (inactive)
same,growth,OVCAR-3 ovarian,99.5% (inactive)
same,growth,NCI/ADR-RES ovarian,96.7% (inactive)
same,growth,BT-549 breast,97% (inactive)
same,growth,MCF7 breast,95% (inactive)
CC12CC3OC(=O)C1COC14OC5(C2C1=O)C(O)(CCC1C4CC2OC24CC=CC(=O)C14C)C(=O)OC35C (stereo unspecified),growth,UACC-62 melanoma,-79.6% [100 µM] (active) and -94.2% [100 µM] (active)
same,growth,TK-10 renal,4.16% [100 µM] (active) and -100% [100 µM] (active)
same,growth,MCF7 breast,-49.7% [100 µM] (active) and -85% [100 µM] (active)
Cc1cc(NCc2cc(Nc3ccnc4cc(Cl)ccc34)ccc2F)nc(N2CCN(C)CC2)n1,growth,HL-60(TB) leukemia,-46.6% (active)
COC(=O)CSc1ccc(Cl)cc1,growth,HL-60(TB) leukemia,83.8% (inactive)
C=CC(=O)N1CCC[C@@H](n2nc(-c3ccc(Oc4ccccc4)cc3)c3c(N)ncnc32)C1,growth,HL-60(TB) leukemia,82.5% (inactive)
CCCCOc1nc2ccccc2cc1C1CNC(=O)c2ccccc2N1 (stereo unspecified),growth,HL-60(TB) leukemia,-8.72% (active)
COc1ccc(C/C(C)=C(\c2ccc(Cl)cc2)c2ccc(OCCN3CCCCCC3)cc2)cc1,growth,HL-60(TB) leukemia,30.7% (inactive)
N#CCN1C(=O)C(Cc2ccccc2)N=C(c2cccc(O)c2)c2ccc(Cl)cc21 (stereo unspecified),growth,UACC-62 melanoma,103% [30 µM] (inactive)
same,growth,TK-10 renal,102% [30 µM] (inactive)
same,growth,MCF7 breast,100% [30 µM] (inactive)
CCCCCN1C(=O)C(CO)N=C(c2cccc(O)c2)c2ccccc21 (stereo unspecified),growth,UACC-62 melanoma,81.1% [30 µM] (inactive)
same,growth,TK-10 renal,91% [30 µM] (inactive)
same,growth,MCF7 breast,91.1% [30 µM] (inactive)
COc1ccc(-c2n[nH]c(=O)c3nc(NC(=S)Nc4ccc(Oc5ccccc5)cc4)sc23)cc1,growth,HL-60(TB) leukemia,92.9% (inactive)
O=C(O)CNC(=O)c1ccccc1,growth,A549/ATCC NSCLC,101% (inactive)
same,growth,786-0 renal,100% (inactive)
same,growth,DU-145 prostate,119% (inactive)
same,growth,SF-268 CNS,107% (inactive)
same,growth,SF-539 CNS,89% (inactive)
same,growth,UACC-257 melanoma,92.4% (inactive)
same,growth,M14 melanoma,99.4% (inactive)
same,growth,HCT-15 colon,98% (inactive)
same,growth,HT29 colon,114% (inactive)
same,growth,PC-3 prostate,102% (inactive)
same,growth,UACC-62 melanoma,103% (inactive)
same,growth,SK-MEL-28 melanoma,107% (inactive)
same,growth,OVCAR-8 ovarian,113% (inactive)
same,growth,OVCAR-5 ovarian,98.6% (inactive)
same,growth,OVCAR-3 ovarian,105% (inactive)
same,growth,NCI/ADR-RES ovarian,101% (inactive)
same,growth,BT-549 breast,97.5% (inactive)
same,growth,MCF7 breast,104% (inactive)
NS(=O)(=O)c1ccc(Br)cc1,growth,HL-60(TB) leukemia,96.2% (inactive)
C/C=C1\CN2CCC34c5ccccc5N(C)C35OCC4(C(=O)OC)C1CC25 (stereo unspecified),growth,UACC-62 melanoma,82.9% [100 µM] (inactive) and -86% [100 µM] (active)
same,growth,TK-10 renal,80.6% [100 µM] (inactive) and 13.9% [100 µM] (inactive)
same,growth,MCF7 breast,77% [100 µM] (inactive) and -100% [100 µM] (active)

# Reference: PubChem BioAssay (NCI)
